From PubChem BioAssay AID1159580 (chemical genetic matrix, 2015)
The whole screen tested about 5,500 compounds, of which about 2,000 (36%) were called active. About 18% were inconclusive and are not listed. The list shows a part of the results. Unmarked numbers belong to inactive results. Rule as the data show it: active = normalized growth mostly below about 0.91 (no sharp cut-off); inconclusive = no clear call, values can overlap the other calls; inactive = mostly above about 0.92.

Experiment: chemical genetic growth profiling, strain panel (AID 1159580);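 also: tested at 20 µM; growth read once vehicle control cultures reached saturation at 30 °C; 1 = growth at the plate median or of vehicle wells; lower values mean less growth of the strain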
Conditions: S. cerevisiae deletion strains, growth OD

CC(C)c1ccc2c(c1O)CC[C@H]1C3=C(CC[C@]21C)C(=O)OC3
normalized growth (locus YJL187C, strain SWE1, stronger effect = lower value): 0.985 | normalized growth (locus YJR043C, strain POL32, stronger effect = lower value): 0.865 | normalized growth (locus YJR066W, strain TOR1, stronger effect = lower value): 0.898 | normalized growth (locus YJR075W, strain HOC1, stronger effect = lower value): 0.866 (active) | normalized growth (locus YKL009W, strain mrt4, stronger effect = lower value): 0.935 | normalized growth (locus YKL068W, stronger effect = lower value): 0.946 | normalized growth (locus YKL085W, strain MDH1 (second series), stronger effect = lower value): 0.918 (active) | normalized growth (locus YKL085W, strain MDH1, stronger effect = lower value): 0.918 (active) | normalized growth (locus YKL160W, strain elf1, stronger effect = lower value): 0.956 | normalized growth (locus YKR001C, strain vps1, stronger effect = lower value): 0.834 (active) | normalized growth (locus YKR026C, strain gcn3, stronger effect = lower value): 0.931 | normalized growth (locus YKR091W, strain srl3, stronger effect = lower value): 0.967 | normalized growth (locus YLL001W, strain dnm1, stronger effect = lower value): 0.967 | normalized growth (locus YLL026W, stronger effect = lower value): 0.962 | normalized growth (locus YLL041C, strain sdh2, stronger effect = lower value): 0.97 | normalized growth (locus YLR027C, strain aat2, stronger effect = lower value): 0.964 | normalized growth (locus YLR039C, strain RIC1, stronger effect = lower value): 0.628 (active) | normalized growth (locus YLR058C, strain SHM2, stronger effect = lower value): 0.911 | normalized growth (locus YLR102C, strain apc9, stronger effect = lower value): 0.954 | normalized growth (locus YLR113W, strain HOG1, stronger effect = lower value): 0.909 | normalized growth (locus YLR221C, strain rsa3, stronger effect = lower value): 0.96 | normalized growth (locus YLR258W, strain gsy2, stronger effect = lower value): 0.951 | normalized growth (locus YLR262C, strain YPT6 (second series), stronger effect = lower value): 0.816 (active) | normalized growth (locus YLR262C, strain YPT6, stronger effect = lower value): 0.667 | normalized growth (locus YLR268W, strain sec22, stronger effect = lower value): 0.923 | normalized growth (locus YLR320W, strain mms22, stronger effect = lower value): 0.863 (active) | normalized growth (locus YLR330W, strain CHS5, stronger effect = lower value): 0.638 (active) | normalized growth (locus YLR342W, strain FKS1 (second series), stronger effect = lower value): 0.65 (active) | normalized growth (locus YLR342W, strain FKS1, stronger effect = lower value): 0.987 | normalized growth (locus YLR357W, strain rsc2, stronger effect = lower value): 0.991 | normalized growth (locus YLR370C, strain arc18, stronger effect = lower value): 0.965 | normalized growth (locus YLR384C, strain iki3, stronger effect = lower value): 0.967 | normalized growth (locus YLR418C, strain cdc73, stronger effect = lower value): 0.7 (active) | normalized growth (locus YML016C, strain PPZ1, stronger effect = lower value): 0.969 | normalized growth (locus YML032C, strain rad52, stronger effect = lower value): 0.912 | normalized growth (locus YML120C, strain ndi1, stronger effect = lower value): 0.968 | normalized growth (locus YML124C, strain tub3, stronger effect = lower value): 0.988 | normalized growth (locus YMR058W, strain fet3, stronger effect = lower value): 0.961 | normalized growth (locus YMR078C, strain ctf18, stronger effect = lower value): 0.923 | normalized growth (locus YMR125W, strain sto1, stronger effect = lower value): 0.949 | normalized growth (locus YMR129W, stronger effect = lower value): 0.96 | normalized growth (locus YMR205C, strain PFK2, stronger effect = lower value): 0.88 | normalized growth (locus YMR223W, strain ubp8, stronger effect = lower value): 0.91 | normalized growth (locus YMR231W, strain pep5, stronger effect = lower value): 0.975 | normalized growth (locus YMR263W, strain SAP30, stronger effect = lower value): 0.896 | normalized growth (locus YMR307W, strain GAS1, stronger effect = lower value): 0.474 (active) | normalized growth (locus YNL067W, strain RPL9B, stronger effect = lower value): 0.932 | normalized growth (locus YNL071W, strain lat1, stronger effect = lower value): 0.853 (active) | normalized growth (locus YNL183C, strain NPR1, stronger effect = lower value): 0.924 | normalized growth (locus YNL209W, strain ssb2, stronger effect = lower value): 0.972 | normalized growth (locus YNL233W, strain BNI4, stronger effect = lower value): 0.723 (active) | normalized growth (locus YNL248C, strain rpa49, stronger effect = lower value): 0.957 | normalized growth (locus YNL250W, strain rad50, stronger effect = lower value): 0.971 | normalized growth (locus YNL271C, strain bni1, stronger effect = lower value): 0.992 | normalized growth (locus YNL298W, strain CLA4, stronger effect = lower value): 0.957 | normalized growth (locus YNL307C, strain MCK1, stronger effect = lower value): 0.536 (active) | normalized growth (locus YNL322C, strain KRE1 (second series), stronger effect = lower value): 0.973 | normalized growth (locus YNR049C, strain mso1, stronger effect = lower value): 0.976 | normalized growth (locus YNR052C, strain pop2, stronger effect = lower value): 0.953 | normalized growth (locus YOL012C, strain htz1): 0.499 | normalized growth (locus YOL147C, strain pex11, stronger effect = lower value): 0.933 | normalized growth (locus YOR001W, strain rrp6, stronger effect = lower value): 0.985 | normalized growth (locus YOR061W, strain CKA2, stronger effect = lower value): 0.964 | normalized growth (locus YOR069W, strain VPS5, stronger effect = lower value): 0.944 | normalized growth (locus YOR070C, strain gyp1, stronger effect = lower value): 0.956 | normalized growth (locus YOR080W, strain dia2, stronger effect = lower value): 0.986 | normalized growth (locus YOR083W, strain WHI5, stronger effect = lower value): 0.966 | normalized growth (locus YOR106W, strain vam3, stronger effect = lower value): 0.999 | normalized growth (locus YOR136W, strain idh2, stronger effect = lower value): 0.929 | normalized growth (locus YOR144C, strain elg1, stronger effect = lower value): 0.958 | normalized growth (locus YOR184W, strain ser1, stronger effect = lower value): 0.671 (active) | normalized growth (locus YOR231W, strain MKK1, stronger effect = lower value): 0.942 | normalized growth (locus YOR265W, strain rbl2, stronger effect = lower value): 0.963 | normalized growth (locus YOR270C, strain vph1, stronger effect = lower value): 0.794 | normalized growth (locus YOR290C, strain snf2, stronger effect = lower value): 0.909 | normalized growth (locus YOR316C, strain cot1, stronger effect = lower value): 0.968 | normalized growth (locus YPL051W, strain arl3, stronger effect = lower value): 0.932 | normalized growth (locus YPL055C, strain LGE1, stronger effect = lower value): 0.598 (active) | normalized growth (locus YPL078C, strain atp4, stronger effect = lower value): 0.934 | normalized growth (locus YPL106C, strain sse1, stronger effect = lower value): 0.965 | normalized growth (locus YPL240C, strain hsp82, stronger effect = lower value): 0.971 | normalized growth (locus YPL241C, strain CIN2, stronger effect = lower value): 0.911 (active) | normalized growth (locus YPL256C, strain CLN2, stronger effect = lower value): 0.876 | normalized growth (locus YPR119W, strain clb2, stronger effect = lower value): 0.951 | normalized growth (locus YPR141C, strain kar3, stronger effect = lower value): 0.965 | normalized growth (locus YPR163C, strain tif3, stronger effect = lower value): 0.794 (active) | normalized growth (locus YPR167C, strain met16, stronger effect = lower value): 0.947 | normalized growth (strain wtn01, stronger effect = lower value): 0.965
